# SENP8 block-1 – SENP8 protease inhibition | Q96LD8 | purified SENP8, Z-RLRGG-aminoluciferin cleavage, luminescence | 330,000 tested, 1.2% active | inhibition, % at 10 µM; in the data active = inhibition above about 50%
# SENP7 inh – SENP7 protease inhibition; Q9BQF6; 330,000 tested, 1.5% active; AID 434973; inhibition, % at 5 µM; recombinant SENP7, Z-RLRGG-aminoluciferin luminescence, 40 min;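 active = inhibition above about 50% at the single test dose, limit read from the data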;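 also: plate controls were DMSO with enzyme for no effect and no enzyme buffer wells for full effect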
# SENP8 block-2 – blocks human SENP8 cleavage of Nedd8 substrate; Q96LD8; recombinant SENP8, Nedd8 substrate fluorescence; inhibition, % at 20 µM; 360,000 tested, 0.64% active; AID 602440; in the data active = inhibition mostly above about 40%, no sharp cut-off; inactive = mostly below about 27%
# Platelet DG rel – platelet dense granule release activity; human platelet-rich plasma, SFLLRN dense granule ATP release, luminescence; inhibition, %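 (compounds screened at 7.5 µM in platelet-rich plasma)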; 300,000 tested, 0.22% active;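 active = mean replicate score, as percent of positive control, at or above 50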
# SENP6 inh – blocks the human protease SENP6; AID 2599; 330,000 tested, 1.8% active; Recombinant SENP6 catalytic domain, aminoluciferin luminescence; inhibition, % at 10 µM; Q9GZR1;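 active = inhibition above about 50% at the single tested dose, limit read from the data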;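 also: plate controls were DMSO wells with enzyme for no effect and DMSO wells lacking enzyme for full effect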
# SENP8 confirm – human SENP8 inhibition, confirmed. 6,200 tested, 40% active. AID 488912. shares compounds with SENP7 inh. Recombinant SENP8, Z-RLRGG-aminoluciferin luminescence, 60 min. inhibition, % at 12.5 µM;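 active = mean inhibition across replicates above about 50%, limit read from the data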
# SENP6 confirm – human SENP6 inhibition, confirmed | shares compounds with SENP7 inh | AID 488915 | inhibition, % at 12.5 µM | 6,200 tested, 58% active | recombinant SENP6, Z-RLRGG-aminoluciferin luminescence
# SENP7 confirm – human SENP7 inhibition, confirmed; shares compounds with SENP7 inh; recombinant SENP7, Z-RLRGG-aminoluciferin luminescence, 40 min; inhibition, % at 12.5 µM; 6,200 tested, 69% active; AID 488917
# Casp3 SENP sel – selectivity test for SENP inhibitors: human caspase-3 inhibition. shares compounds with SENP7 inh. inhibition, % at 12.5 µM. purified caspase-3, Z-DEVD-aminoluciferin luminescence, 60 min. 6,200 tested, 60% active;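 active = mean inhibition above about 50%, limit read from the data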;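 also: plate controls were enzyme with DMSO for no effect and wells without caspase-3 for full effect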
# Luc interf – luminescence interference (SENP counter-screen); shares compounds with SENP7 inh; Pre-incubated SENP8/Z-RLRGG-aminoluciferin, luciferase luminescence interference; inhibition, % at 12.5 µM; 6,200 tested, 39% active; AID 488919;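 active = mean inhibition above about 50% when retested at one dose, limit read from the data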;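 also: plate controls were DMSO wells with completed reaction for no effect and substrate without enzyme for full effect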
# * = called active by the depositor; i = inactive; / = no result given. Sampled rows, rich in hits. Any-hit rate of the full collection: about 2.4%.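 The calls were made as follows, unless noted: active = mean inhibition above about 50% in the one-dose retest (limit read from the data); inactive = the rest.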
SMILES,SENP8 block-1,SENP7 inh,SENP8 block-2,Platelet DG rel,SENP6 inh,SENP8 confirm,SENP6 confirm,SENP7 confirm,Casp3 SENP sel,Luc interf
Nc1nccc(-c2cc(-c3ccc(Cl)cc3Cl)no2)n1,92*,95*,-208,22,95*,80*,87*,91*,76*,42
O=C(NC(=S)Nc1ccc(S(=O)(=O)Nc2nccs2)cc1)c1cccnc1,3,5,23,-3,-7,/,/,/,/,/
Nc1c(-c2ccccc2)cnc2c(-c3ccccc3)cnn12,5,74*,i,-1,43,8,19,50*,55*,2
O=c1c2c([nH]c3ccccc13)CCCCC2,-6,2,2,-2,82*,10,2,-4,-7,-8
COc1ccc2c(c1)CCc1c(C(=O)NCC(C)C)noc1-2,29,51*,14,-4,71*,25,44,81*,57*,18
O=[N+]([O-])c1cccc(/C=C/c2nc[nH]c2[N+](=O)[O-])c1,57*,25,18,1,70*,18,15,16,49,3
Cc1occc1C(=O)Nc1ccc(Br)cc1F,14,44,18,0,56*,18,26,73*,63*,49
O=C(O)c1ccccc1N/N=C\c1ccnc2ccccc12,90*,38,-29,-16,94*,12,100*,103*,97*,94*
Cc1ccc(/C=C2/CCc3c([nH]c4ccccc34)C2=O)cc1,27,68*,-167,7,49,-8,6,9,13,-6
CC(=O)Nc1ccc(-c2nc3cc(Cl)ccc3o2)cc1,44,59*,-426,0,57*,25,24,53*,37,31
O=C(Nc1nc2ccccc2s1)c1ccc(F)cc1,85*,93*,-43,7,88*,2,87*,100*,86*,48
CNC(=S)N=Nc1c(O)[nH]c2ccccc12,/,/,29,1,/,/,/,/,/,/
CS(=O)(=O)c1ccc(Cl)c(NC(=O)COc2ccc3c(c2)CCC3)c1,-2,-4,8,10,1,/,/,/,/,/
COC(=O)c1ccccc1NC(=O)c1cc2ccccc2o1,2,-5,-18,-16,10,/,/,/,/,/
CCN(C(=O)COC(=O)CCc1ccccc1)c1ccccc1,9,-13,4,1,-29,/,/,/,/,/
Nc1ccc(CCNc2ncnc3c2ncn3[C@@H]2O[C@H](CO)[C@@H](O)[C@H]2O)cc1,3,10,7,15,7,/,/,/,/,/
Cc1ccsc1/C=C/c1ccc2cccc(O)c2n1,86*,91*,-41,11,94*,95*,97*,101*,91*,84*
N#Cc1ccccc1OCC(=O)Nc1ccccc1C(=O)NC1CC1,0,-2,-22,-8,-2,/,/,/,/,/
CCc1sc(C(=O)N2CCc3ccccc32)cc1C,93*,97*,8,13,96*,96*,97*,102*,95*,86*
COCCNC(=O)c1n[nH]c2ccccc12,-16,-3,9,-1,3,/,/,/,/,/
CC(C)=NOCC(=O)Nn1c(COc2ccccc2)nc2ccccc2c1=O,4,13,-1,6,3,/,/,/,/,/
O=C(Nc1ccccc1F)c1c[nH]c(=O)[nH]c1=O,23,29,28,66*,51*,40,35,70*,76*,49
COc1ccc(CCN2C(=NC(=O)CC(C)C)SC3CS(=O)(=O)CC32)cc1OC (centres undefined),-9,-3,11,2,-5,/,/,/,/,/
